ChEMBL document CHEMBL3433997, “St. Jude Leishmania screening dataset” (2016)

molecular target: Glucose transporter (Leishmania mexicana) (UniProt O61059); experiment: ST_JUDE_LEISH: Cytotoxicity at 2uM final concentration against transgenic Leishmania Mexicana promastigotes LmGT2 that are glucose transport deficient and complemented with the L. Mexicana glucose transporter 2. Activity is measured by DNA content using SYBR green in vitro; type: functional

Row | Structure (SMILES) | inhibition
1 | CC(C)N1CCC(N(Cc2ccc(-c3ccc(C(F)(F)F)cc3)cc2)C(=O)Cn2c(SCc3cccc(F)c3F)cc(=O)c3ccccc32)CC1 | 0.55%
2 | Cc1nc2nc(N)nc(N)c2c(C)c1Cc1c(Cl)cccc1Cl | 7.3%
3 | CC(C)CNCc1cccc(-c2ccc(CN(CCCN3CCN(C)CC3)C(=O)CCC3CCCC3)cc2)c1 | 9.11%
4 | COc1ccccc1C1CCN(CCN2CCC(NC(=O)c3ccc(-c4ccc(C#N)cc4)cc3)CC2)CC1 | 1.89%
5 | CCn1c(-c2nonc2N)nc2c(-c3cccc(NC(=O)Nc4ccccc4OC)c3)ncc(OCCCN)c21 | 3.42%
6 | Cc1[nH]c2c(NCc3ccc(F)cc3)nccc2c1C | 2.57%
7 | CNCc1cccc(-c2ccc3ccnc(N)c3c2)c1 | 7.76%
8 | C=CCNC(=O)C(C)c1ccc2cc(OC)ccc2c1 (stereo not given) | -0.06%
9 | CCC1(CC)N=C(N)N=C(N)C1c1ccc(Cl)c(Cl)c1 (stereo not given) | 0.44%
10 | Cc1cc(Nc2cccc(C(F)(F)F)c2)nc(NCc2ccccc2)n1 | 10.1%
11 | Cc1nn(-c2ccccc2)c2nc(-c3ccccc3)cc(C(=O)N3CCOCC3)c12 | -2.24%
12 | COCCNCc1cccc(-c2ccc3c(Nc4ccc(F)cc4Cl)ccnc3c2)c1 | 0.78%
13 | O=C(Nc1ccc2c(c1)CCC2)N[C@H]1CCN(Cc2ccc(OCCCN3CCCCC3)cc2)C1 | 2.47%
14 | COc1ccc(O)c(-c2sc(N=C(N)N)nc2-c2ccccc2)c1 | 3.42%
15 | Cc1sc(CNCCCNc2cc(=O)c3ccccc3[nH]2)c(C(F)(F)F)c1C | -0.52%
16 | NC(=O)c1sc(-n2cnc3ccc(C(=O)NCCN4CCOCC4)cc32)cc1OCc1ccccc1C(F)(F)F | -0.32%
17 | CC(C)(C)c1ccc(CNC(=O)c2cc(CNC3CCC(N)CC3)ccc2O)cc1 (stereo not given) | 0.99%
18 | Cc1cc(N2CCCCC2)nc2ccc(NC(=O)c3cc(=O)c4ccccc4o3)cc12 | 0.66%
19 | CC(C)(C)OC(=O)/C=C(\C(=O)OCc1ccc([N+](=O)[O-])cc1)c1csc(NC(c2ccccc2)(c2ccccc2)c2ccccc2)n1 | 3.64%
20 | O=C(c1cc2c(s1)-c1cccc(Cl)c1SC2)N1CCN(c2ccncc2)CC1 | 4.35%

Row | Structure (SMILES) | inhibition
21 | CC(CN)OCn1cnc2c(N)ncnc21 (stereo not given) | 4.83%
22 | OC(CNc1cccc(Cl)c1)Cn1c2ccc(Cl)cc2c2cc(Cl)ccc21 (stereo not given) | 2.34%
23 | O=C(Nc1ccccc1-c1ccccc1)C1CCCN1C(=O)Nc1ccc(Cl)cc1 (stereo not given) | -2.33%
24 | COc1ccc2c(NN=Cc3ccncc3)ccnc2c1 | -0.6%
25 | CC(C)(C)c1nn(-c2ccccc2)c2[nH]c(=O)c(CNCc3ccccc3)cc12 | 3.75%
26 | COc1ccc2nccc([C@@H](O)CN3CCC(NCCNc4ccccn4)CC3)c2c1 | 6.24%
27 | O=C(Nc1cccc(-c2nn3ncccc3c2-c2ccnc(Nc3cccc(C(F)(F)F)c3)n2)c1)c1c(F)cccc1F | -0.92%
28 | COC(=O)c1cc(OC)c(OC)cc1NC(=O)NC12CC3CC(CC(C3)C1)C2 | 1.18%
29 | Clc1cccc(CNc2nc(NCCc3c[nH]cn3)nc(NC3CCCCC3)n2)c1 | 2.21%
30 | CCNc1cc(C(=O)N[C@@H](Cc2ccccc2)[C@H](O)CNC(C)CCCC(C)C)cc(N2CCCS2(=O)=O)c1 (stereo not given in full) | 2.08%
31 | Cc1cccc2nc(-c3ccc(-c4cccc(NC(=O)C(C)CN5CCN(C)CC5)c4)s3)[nH]c12 (stereo not given) | 10.3%
32 | Cc1cccc2nc(-c3cccc(-c4cccc(NC(=O)CNc5ccc(C(N)=O)cc5)c4)c3)[nH]c12 | 3.03%
33 | CCNc1cc(C(=O)N[C@@H](Cc2ccccc2)[C@H](O)CNCc2cccc(OC)c2C)cc(N2CCCCS2(=O)=O)c1 | 2.02%
34 | O=[N+]([O-])c1cc(C(c2ccc(O)c([N+](=O)[O-])c2)C(Cl)(Cl)Cl)ccc1O | 7.92%
35 | CCCN(CC)CCOC(=O)c1ccccc1 | 9.33%
36 | COc1ccc(CNC2Cc3ccccc3C2)cc1-c1ccc(S(=O)(=O)NCCc2ccccn2)s1 | 2.04%
37 | Cn1cnc2c(Nc3ccncc3)nc(-c3ccc4c(c3)OCO4)nc21 | 3.95%
38 | CC(C)c1ccc(-c2nc3cc(Cl)cnc3[nH]2)cc1 | 4.06%
39 | Cc1ccc(Oc2ccccc2NC(=O)CCc2nc3ccccc3c(=O)[nH]2)cc1 | 2.88%
40 | CCN1CCN(c2cc(C)c3cc(NC(=O)c4cccc([N+](=O)[O-])c4)ccc3n2)CC1 | -1.42%
